# Data from PubChem BioAssay (NCATS).
# Records with an inconclusive call do not appear. A call without a number means that no potency is given here. Calls of active or inactive are those of the source. Unless noted, calls follow the shape of the dose curve; as a rule, active = well fitted curve in the direction sought with a large enough effect; inconclusive = small, poorly fitted or top-dose-only effect, or another doubt; inactive = no such curve, though single readings can be large; an effect the other way counts as inactive or inconclusive.
# Tests used:
# [1] = target: Lysosomal acid glucosylceramidase (Homo sapiens) (UniProt P04062); experiment: Glucocerebrosidase-p2 (AID 348; in the data active = potency below about 10 µM; also: potency is read from the fitted curve at half-maximal effect); conditions: purified GBA, blue fluorogenic substrate, 40 min
# Method in brief: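 Compounds titrated from 0.6 nM upwards against 0.2 nM enzyme in pH 5.9 citric acid/KH2PO4, taurocholate, tween-20; blue fluorogenic substrate 80 uM, 40 min room temperature, stopped and read Ex 365/Em 440 for AC50.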
# [2] = AP1 Signaling Pathway (AID 357; active = well fitted curve in either direction with a large enough effect, not every such curve was filed as active)
# Method in brief: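 AP-1-bla ME-180 cells with beta-lactamase reporter under AP-1 response element, stimulated with EC50 EGF; compounds titrated, 5 hours at 37 degrees Celsius. CCF4 read at 460/530 nm ratio; positive and negative modulators judged by AC50.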
# [3] = target: Glucocorticoid receptor (Homo sapiens) (UniProt P04150); experiment: GR-EFC Redistribution (AID 451; calls by dose curve; also: potency is read from the fitted curve at half-maximal effect); conditions: CHO-K1 GR-EFC translocation, beta-gal luminescence, 2 h
# Method in brief: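 CHO-K1 cells stably expressing nuclear-localized β-gal enzyme acceptor and GR fused C-terminally to the enzyme donor fragment; ligand-driven nuclear translocation restores β-gal by complementation. Compounds titrated up to 46 uM final, 2 h at 37 °C; luminescence read.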
# [4] = target: Mitogen-activated protein kinase 10 (Mus musculus) (UniProt Q61831); experiment: JNK3 AlphaScreen Assay (AID 530; active = well fitted curve in either direction with a large enough effect, not every such curve was filed as active;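 also: kinase came from lysate of stimulated human HepG2 cells; signal reports phosphorylation of biotinylated GST-cJun 1-79 at Ser73 with 10 µM ATP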)
# Method in brief: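 Inhibitors reduce antibody binding to phosphorylated biotin-cJun, lowering AlphaScreen luminescence. Lysates from HepG2 cells pre-activated by IL-1beta plus TNF-alpha supplied JNK3; compounds were titrated.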
# [5] = target: 3',5'-cyclic-AMP phosphodiesterase 4B (Homo sapiens) (UniProt Q07343); experiment: qHTS Assay for Inhibitors of PDE-IV (AID 607; active = well fitted activation curve with a large enough effect in the main read-out, with a control signal flat, not every such curve was filed as active)
# Method in brief: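 The readout is membrane depolarisation from a cAMP-sensing CNG channel, detected with a potential dye at ex 535/em 590. Cells were HEK293-derived (endogenous PDE-IV) at 1000 cells/well, titrated up to 22.9 uM final.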
# [6] = qHTS Assay for Lipid Storage Modulators (AID 1519; calls by dose curve); conditions: Drosophila S3 cells, BODIPY lipid droplet/cell ratio, laser cytometry, cells loaded with oleic acid
# Method in brief: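 Cells seeded at 5,000 per well were treated with compounds over a concentration series and loaded with oleic acid (400 uM, as added). Lipid droplet fluorescence (488 nm excitation, 500-530 nm channel) was read by laser-scanning cytometry and normalized to 20 uM Triacsin C.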
# [7] = Primary qHTS for small molecule stabilizers of the endoplasmic reticulum resident proteome: Secreted ER Calcium Modulated Protein (SERCaMP) assay (AID 1508630)
# Method in brief: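 GLuc-SERCaMP-expressing SH-SY5Y cells, pretreated 16 h with compound, are challenged with thapsigargin to empty ER calcium stores; after 4 h, coelenterazine is added directly to the medium and luminescence is imaged.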
# [8] = system: HIV-1 nucleocapsid protein NCp7 (binding to TG oligonucleotide); experiment: HIV Nucleocapsid (AID 346; call rule not given here;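 also: potency is read from the fitted curve at half-maximal effect; potency is for inhibitors that block NC binding and lower polarization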); conditions: HIV-1 NC / fluorescein-TGTGTGTG probe, fluorescence polarization
# Method in brief: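 Inhibition of nucleocapsid binding to single-stranded 5'-TGTGTGTG probe (10 nM) was measured by fluorescence polarization after 1 hr at room temperature with 100 nM protein under high-salt, zinc-containing, reducing conditions.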
# [9] = target: Cytochrome P450 1A2 (Homo sapiens) (UniProt P05177); experiment: p450-cyp1a2 (AID 410; calls by dose curve)
# Method in brief: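 20nM CYP1A2 with 100uM Luciferin-ME (at Km) in 100mM KPO4; compound preincubated 10 min, NADPH regeneration added, 60 min at room temperature. Luciferin quantified by luminescence after detection reagent; normalized to 57 uM furafylline.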
# [10] = Stat Signaling Pathway (AID 446; active = well fitted curve in either direction with a large enough effect, not every such curve was filed as active;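 also: ME-180 cervical cancer cells given 40 pM IL-6 alongside compound; SIE-controlled beta-lactamase reporter measured as 460/530 nm FRET emission ratio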)
# Method in brief: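 Screening format detects activators and inhibitors alike: ME-180 SIE-bla cells stimulated at 40 pM IL-6 for 5 hrs with compound, then dual-emission beta-lactamase read at 405 nm excitation.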
# [11] = target: Cytochrome P450 3A4 (Homo sapiens) (UniProt P08684); experiment: qHTS Assay for Inhibitors and Substrates of Cytochrome P450 3A4 (AID 884); also: nearly all actives have a fitted effect of over 50% in size; also: potency is read from the fitted curve at half-maximal effect
# Method in brief: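 20 nM human CYP3A4 with 25 uM Luciferin-PPXE (at KM) in 200 mM KPO4, preincubated 10 min with compound; NADPH regeneration started a 60 min RT reaction. Luciferin detected by luminescence, normalized to 57 uM ketoconazole as full inhibition.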
# [12] = target: Cytochrome P450 3A4 (Homo sapiens) (UniProt P08684); experiment: qHTS Assay for Activators of Cytochrome P450 3A4 (AID 885); also: nearly all actives have a fitted effect of over 65% in size; also: potency is read from the fitted curve at half-maximal effect
# Method in brief: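 Steps: enzyme/substrate mix dispensed; compound added, 10 min RT; NADPH regeneration solution added, 60 min RT; luciferin detection buffer stops reaction; 20 min later luminescence measured.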
# [13] = target: Cytochrome P450 2D6 (Homo sapiens) (UniProt P10635); experiment: qHTS Assay for Inhibitors and Substrates of Cytochrome P450 2D6 (AID 891); also: potency is read from the fitted curve at half-maximal effect; nearly all actives have a fitted effect of over 60% in size
# Method in brief: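 Human CYP2D6 (5 nM) with 30 uM Luciferin-ME EGE (at Km) in 100 mM KPO4, compound preincubated 10 min, then NADPH regeneration system for 60 min at room temperature. Luciferin read by luminescence; normalized to 1.43 uM quinidine.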
# [14] = Confirmation and Secondary Assay for Modulators of Hemoglobin Beta Chain Splicing at IVS2 654 locus (AID 910);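 also: per-well total GFP intensity by laser scanning cytometry after 2-day treatment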
# Method in brief: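 HeLa cells stably carrying EGFP interrupted by mutant beta-globin IVS2-654 intron (CMV-driven) were treated with compound for 2 days at 37C; corrected splicing was scored as total peak GFP intensity per well (488 nm excitation, 500-520 nm emission).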
# [15] = Confirmation and Secondary Assay for Modulators of Hemoglobin Beta Chain Splicing at IVS2 705 locus (AID 930);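 also: HeLa cells stably expressing the EGFP-705 splicing reporter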
# Method in brief: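 HeLa cells stably carrying EGFP interrupted by mutant beta-globin IVS2-705 intron (CMV-driven) were seeded at 500 cells/well, treated next day with compound for 2 days at 37C; corrected splicing restores EGFP, read as total peak GFP intensity per well.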
# [16] = target: Rap guanine nucleotide exchange factor 3 (Homo sapiens) (UniProt O95398); experiment: Confirmatory qHTS for antagonist of cAMP-regulated guanine nucleotide exchange factor 3 (EPAC1) (AID 1645880); also: nearly all actives have a fitted effect of over 55% in size
# Method in brief: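 Nucleotide exchange uses 100 nM EPAC1, 250 nM RAP1B-BODIPY-GDP and 50 uM GDP, with compounds in a concentration-titration series. After 5 min at room temperature, fluorescence (480 nm ex/540 nm em) is read every 5 min for 30 min. Data are normalized to control ATA and DMSO.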
# [17] = target: Rap guanine nucleotide exchange factor 3 (Homo sapiens) (UniProt O95398); experiment: Confirmatory qHTS for agonist of cAMP-regulated guanine nucleotide exchange factor 3 (EPAC1) (AID 1645881);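 also: EPAC1 catalysed release of BODIPY-GDP from Rap1B seen as fluorescence loss; nearly all actives have a fitted effect of over 75% in size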
# [18] = target: Rap guanine nucleotide exchange factor 4 (Homo sapiens) (UniProt Q8WZA2); experiment: Confirmatory qHTS for agonist of cAMP-regulated guanine nucleotide exchange factor 4 (EPAC2) (AID 1645884);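 also: nucleotide exchange releases bodipy-GDP from Rap1 and this lowers its fluorescence; nearly all actives have a fitted effect of over 65% in size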
# [19] = measured here: cell count channel max response
# [20] = measured here: lipid channel max response
# Sequence of Cytochrome P450 3A4 (Homo sapiens) (P08684 whole entry, looked up): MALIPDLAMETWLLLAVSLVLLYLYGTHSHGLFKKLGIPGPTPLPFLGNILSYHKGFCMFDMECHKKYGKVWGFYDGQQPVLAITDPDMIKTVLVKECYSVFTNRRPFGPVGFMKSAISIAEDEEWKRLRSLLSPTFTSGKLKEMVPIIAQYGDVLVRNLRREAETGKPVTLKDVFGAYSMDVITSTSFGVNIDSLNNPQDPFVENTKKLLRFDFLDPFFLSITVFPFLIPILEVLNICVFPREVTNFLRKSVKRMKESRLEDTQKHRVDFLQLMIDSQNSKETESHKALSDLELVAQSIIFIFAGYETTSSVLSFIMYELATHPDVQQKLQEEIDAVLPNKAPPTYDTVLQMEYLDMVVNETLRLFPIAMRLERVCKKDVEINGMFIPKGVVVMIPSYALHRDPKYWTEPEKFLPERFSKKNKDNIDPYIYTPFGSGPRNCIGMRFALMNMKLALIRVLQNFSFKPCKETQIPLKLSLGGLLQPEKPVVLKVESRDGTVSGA
# Sequence of Glucocorticoid receptor (Homo sapiens) (P04150 whole entry, looked up, the tested form may be a part): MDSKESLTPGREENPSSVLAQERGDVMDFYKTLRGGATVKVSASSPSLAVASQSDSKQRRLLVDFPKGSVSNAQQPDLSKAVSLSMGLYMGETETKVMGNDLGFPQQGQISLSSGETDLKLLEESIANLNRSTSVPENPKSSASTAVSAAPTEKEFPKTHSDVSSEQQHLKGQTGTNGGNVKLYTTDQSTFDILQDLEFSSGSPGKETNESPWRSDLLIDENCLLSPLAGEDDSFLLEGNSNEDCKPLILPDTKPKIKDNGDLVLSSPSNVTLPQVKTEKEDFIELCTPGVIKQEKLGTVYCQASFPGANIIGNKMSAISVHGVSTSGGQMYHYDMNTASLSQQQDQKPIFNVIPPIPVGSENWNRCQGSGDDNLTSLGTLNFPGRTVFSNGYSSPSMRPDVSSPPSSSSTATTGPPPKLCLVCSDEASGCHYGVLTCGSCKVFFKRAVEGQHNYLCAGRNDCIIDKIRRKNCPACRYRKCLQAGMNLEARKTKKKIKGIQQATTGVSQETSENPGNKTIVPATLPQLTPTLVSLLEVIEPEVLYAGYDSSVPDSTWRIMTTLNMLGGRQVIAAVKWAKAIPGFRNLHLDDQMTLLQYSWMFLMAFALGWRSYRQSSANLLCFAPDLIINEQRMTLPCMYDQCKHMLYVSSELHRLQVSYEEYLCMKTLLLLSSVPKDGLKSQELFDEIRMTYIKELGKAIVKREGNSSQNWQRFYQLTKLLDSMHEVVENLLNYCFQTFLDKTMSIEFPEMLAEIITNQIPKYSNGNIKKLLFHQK
# Sequence of 3',5'-cyclic-AMP phosphodiesterase 4B (Homo sapiens) (Q07343 whole entry, looked up): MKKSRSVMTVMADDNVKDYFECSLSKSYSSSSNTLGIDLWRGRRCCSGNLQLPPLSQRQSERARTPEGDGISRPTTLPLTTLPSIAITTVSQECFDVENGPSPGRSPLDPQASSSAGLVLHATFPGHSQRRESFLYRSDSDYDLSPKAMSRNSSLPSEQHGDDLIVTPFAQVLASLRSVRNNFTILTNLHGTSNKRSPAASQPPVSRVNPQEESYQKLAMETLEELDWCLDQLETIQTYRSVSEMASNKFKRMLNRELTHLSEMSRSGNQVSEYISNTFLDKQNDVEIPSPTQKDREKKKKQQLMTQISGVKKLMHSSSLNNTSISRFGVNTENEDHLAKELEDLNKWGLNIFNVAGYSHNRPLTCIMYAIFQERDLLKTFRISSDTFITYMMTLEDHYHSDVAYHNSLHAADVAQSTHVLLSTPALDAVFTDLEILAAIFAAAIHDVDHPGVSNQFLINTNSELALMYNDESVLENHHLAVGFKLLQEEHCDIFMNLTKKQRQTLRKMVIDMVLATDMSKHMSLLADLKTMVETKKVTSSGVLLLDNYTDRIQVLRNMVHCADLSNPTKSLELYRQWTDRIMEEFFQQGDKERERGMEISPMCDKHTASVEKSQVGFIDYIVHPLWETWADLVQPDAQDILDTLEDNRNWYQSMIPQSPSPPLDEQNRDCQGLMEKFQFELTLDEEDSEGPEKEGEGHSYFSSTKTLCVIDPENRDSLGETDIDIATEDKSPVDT
# Sequence of Rap guanine nucleotide exchange factor 3 (Homo sapiens) (O95398 whole entry, looked up): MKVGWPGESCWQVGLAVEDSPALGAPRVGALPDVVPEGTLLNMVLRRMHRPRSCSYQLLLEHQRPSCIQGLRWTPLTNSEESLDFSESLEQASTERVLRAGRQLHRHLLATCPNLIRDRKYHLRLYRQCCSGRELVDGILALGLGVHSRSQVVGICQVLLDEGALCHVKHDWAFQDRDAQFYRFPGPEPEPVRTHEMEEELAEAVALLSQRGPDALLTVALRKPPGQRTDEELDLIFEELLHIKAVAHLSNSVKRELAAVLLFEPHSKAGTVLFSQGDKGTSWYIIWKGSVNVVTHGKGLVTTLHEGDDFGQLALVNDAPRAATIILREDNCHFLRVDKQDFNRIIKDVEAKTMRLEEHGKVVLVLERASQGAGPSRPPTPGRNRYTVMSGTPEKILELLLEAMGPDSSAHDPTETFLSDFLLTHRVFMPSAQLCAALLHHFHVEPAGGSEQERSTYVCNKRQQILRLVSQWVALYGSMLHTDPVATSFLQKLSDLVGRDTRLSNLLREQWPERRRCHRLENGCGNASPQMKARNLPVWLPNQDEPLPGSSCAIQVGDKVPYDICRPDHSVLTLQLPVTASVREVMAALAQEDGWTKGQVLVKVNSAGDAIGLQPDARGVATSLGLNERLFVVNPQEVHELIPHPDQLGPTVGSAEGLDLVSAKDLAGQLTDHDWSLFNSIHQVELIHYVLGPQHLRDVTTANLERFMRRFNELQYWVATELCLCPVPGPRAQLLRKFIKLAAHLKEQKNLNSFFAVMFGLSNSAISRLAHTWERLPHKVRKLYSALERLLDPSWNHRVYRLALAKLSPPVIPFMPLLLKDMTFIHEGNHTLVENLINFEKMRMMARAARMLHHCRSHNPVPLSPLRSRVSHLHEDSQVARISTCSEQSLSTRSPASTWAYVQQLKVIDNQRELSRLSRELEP
# Sequence of Lysosomal acid glucosylceramidase (Homo sapiens) (P04062 whole entry, looked up): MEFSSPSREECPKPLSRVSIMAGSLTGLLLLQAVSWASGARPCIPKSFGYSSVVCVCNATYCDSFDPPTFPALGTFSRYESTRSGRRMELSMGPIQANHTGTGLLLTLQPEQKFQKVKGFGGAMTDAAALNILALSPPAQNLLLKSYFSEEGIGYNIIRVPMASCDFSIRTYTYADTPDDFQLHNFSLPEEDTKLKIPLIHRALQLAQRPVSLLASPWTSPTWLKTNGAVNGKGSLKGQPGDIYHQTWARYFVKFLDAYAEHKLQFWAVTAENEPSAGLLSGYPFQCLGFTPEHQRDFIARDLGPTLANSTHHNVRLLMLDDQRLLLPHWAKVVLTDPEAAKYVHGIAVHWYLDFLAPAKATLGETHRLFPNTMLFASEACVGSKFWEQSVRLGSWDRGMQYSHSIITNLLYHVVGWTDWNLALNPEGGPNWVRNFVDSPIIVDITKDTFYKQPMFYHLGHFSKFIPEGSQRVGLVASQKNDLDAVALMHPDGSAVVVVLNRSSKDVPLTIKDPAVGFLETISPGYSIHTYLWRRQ
# Sequence of Cytochrome P450 1A2 (Homo sapiens) (P05177 whole entry, looked up): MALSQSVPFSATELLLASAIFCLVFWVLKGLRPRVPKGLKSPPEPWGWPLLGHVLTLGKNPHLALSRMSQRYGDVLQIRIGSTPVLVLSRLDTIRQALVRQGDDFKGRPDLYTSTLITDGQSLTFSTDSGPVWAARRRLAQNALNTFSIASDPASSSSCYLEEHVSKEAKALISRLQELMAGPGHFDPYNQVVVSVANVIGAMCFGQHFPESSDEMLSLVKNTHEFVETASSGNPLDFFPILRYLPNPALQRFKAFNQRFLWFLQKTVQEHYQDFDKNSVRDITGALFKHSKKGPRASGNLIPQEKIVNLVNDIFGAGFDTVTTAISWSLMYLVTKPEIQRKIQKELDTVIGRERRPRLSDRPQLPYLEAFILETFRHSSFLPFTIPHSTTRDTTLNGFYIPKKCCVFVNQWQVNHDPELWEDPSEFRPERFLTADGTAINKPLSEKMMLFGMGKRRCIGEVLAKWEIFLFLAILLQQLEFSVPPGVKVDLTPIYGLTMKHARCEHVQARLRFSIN
# Sequence of Cytochrome P450 2D6 (Homo sapiens) (P10635 whole entry, looked up): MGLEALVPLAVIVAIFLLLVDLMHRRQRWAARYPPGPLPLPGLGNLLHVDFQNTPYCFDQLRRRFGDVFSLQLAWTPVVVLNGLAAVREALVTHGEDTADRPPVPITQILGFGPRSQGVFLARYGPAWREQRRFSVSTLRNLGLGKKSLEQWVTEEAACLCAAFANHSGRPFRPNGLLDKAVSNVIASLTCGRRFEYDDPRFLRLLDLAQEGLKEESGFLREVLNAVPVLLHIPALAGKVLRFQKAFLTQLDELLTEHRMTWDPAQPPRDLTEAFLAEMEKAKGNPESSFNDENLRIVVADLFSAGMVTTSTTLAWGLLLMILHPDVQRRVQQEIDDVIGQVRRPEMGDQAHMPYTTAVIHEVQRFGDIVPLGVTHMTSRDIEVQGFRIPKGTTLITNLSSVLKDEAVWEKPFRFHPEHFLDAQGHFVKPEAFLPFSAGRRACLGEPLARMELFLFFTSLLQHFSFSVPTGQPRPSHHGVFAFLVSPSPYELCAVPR
structure (smiles),measurement,setting,value
Cc1noc(C)c1C(=O)N1CCC[C@@]2(CCN(CC(C)C)C2)C1,Potency,[1],> 11.4 µM (inactive)
same,outcome,[2],inactive
same,Potency,[3],> 46 µM (inactive)
same,outcome,[4],inactive
same,Potency,[5],inactive
same,"activity change, negative = inhibition",[6]; at 57.5 µM (top of the series),5.3% (inactive)
same,max response,[6]; [19],6.03%
same,max response,[6]; [20],15.4%
same,outcome,[7],inactive
CN1C[C@H](C(=O)N[C@]2(C)O[C@]3(O)[C@H]4CCCN4C(=O)[C@H](Cc4ccccc4)N3C2=O)C[C@H]2c3cccc4[nH]cc(c34)C[C@@H]21,"activity change, negative = inhibition",[6]; at 25.7 µM (top of the series),-4.57% (inactive)
same,max response,[6]; [19],-15.1%
same,max response,[6]; [20],-19.9%
O=C(Oc1ccccc1)N1CCC2(CCN(Cc3nccs3)CC2)CC1,Potency,[8],> 20 µM (inactive)
same,outcome,[2],inactive
same,Potency,[9],inactive
same,outcome,[10],inactive
same,Potency,[3],> 46 µM (inactive)
same,Potency,[5],inactive
same,Potency,[11],inactive
same,Potency,[12],25.1 µM (active)
same,outcome,[7],inactive
O=C(Oc1ccccc1)N1CCC2(CCCN(Cc3nccs3)C2)CC1,Potency,[1],> 11.4 µM (inactive)
same,outcome,[2],inactive
same,Potency,[9],inactive
same,outcome,[10],inactive
same,Potency,[3],> 46 µM (inactive)
same,outcome,[4],inactive
same,Potency,[5],inactive
same,Potency,[12],inactive
same,Potency,[13],5.01 µM (active)
same,outcome,[7],inactive
CC(=O)OC1CC2C(C)(C)C(=O)C=C[C@]2(C)C2CC[C@]3(C)C(=CC(=O)OC3c3ccoc3)[C@]12C (stereo not given in full),Potency,[11],15.8 µM (active)
same,Potency,[14],inactive
same,Potency,[15],inactive
same,"activity change, negative = inhibition",[6]; at 57.5 µM (top of the series),-3.77% (inactive)
same,max response,[6]; [19],5.48%
same,max response,[6]; [20],6.78%
same,Potency,[16],inactive
same,Potency,[17],inactive
same,Potency,[18],inactive
